Results on 38 compounds are retold here after PubChem BioAssay (Tox21).

Inconclusive results are not listed. Unmarked numbers belong to inactive results. Unless noted, the call rests on the fitted dose curve; in most records, active means well fitted cell-killing curve with a large enough effect in the repeat runs; inconclusive means weak or mixed curves, or effect the other way; inactive means no such curve, though single readings can be large or run the other way.
On the % scale 0 is the no-effect control and ±100 the full control effect.

One test can be described thus: qHTS assay to identify small molecule antagonists of the vitamin D receptor (VDR) signaling pathway - cell viability counter screen (AID 743225). Further: nearly all actives have a fitted effect of over 50% in size. As to conditions: VDR-bla HEK293T viability, CellTiter-Glo luminescence, 16 h; series mostly up to 61 µM; viability change, negative = cytotoxic: at the top concentration. A digest of the protocol:
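Cytotoxicity toward the VDR-bla HEK 293T line was scored by ATP-based CellTiter-Glo luminescence, read in the wells already used for the beta-lactamase readout after 16 h compound treatment under 3 nM 1-alpha,25-dihydroxyvitamin D3 stimulation.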
A general note: qHTS replaces the single test concentration by a dilution series.
Turning to `CC(CO)c1ccccc1` (configuration not stated), the “viability change, negative = cytotoxic” value was 29.1%.
Turning to `CCOc1cc([N+](=O)[O-])c(OCC)cc1N1CCOCC1`, the “viability change, negative = cytotoxic” value was 0.174%.
Take `O=S(O)(O)=S`: the viability change, negative = cytotoxic is 4.99% [at 6.95 µM].
Regarding `CCO[Si](CCCS)(OCC)OCC`, the “viability change, negative = cytotoxic” value is 11.4%.
For `N[C@@H](COP(=O)(O)O)C(=O)O`, the “viability change, negative = cytotoxic” value was 5.37% [at 28.5 µM].
For the compound `Brc1ccc(-c2ccccc2)cc1`, the “viability change, negative = cytotoxic” value was 9.11%.
On the same count and under the same terms, next, `CN1C(C)(C)CCCC1(C)C`: 1.72%; `Nc1nnc(-c2cccc(Cl)c2Cl)c(N)n1`: 22.1%.
Regarding `COc1nccnc1NS(=O)(=O)c1ccc(N)cc1`, the “viability change, negative = cytotoxic” value is 5.96%.
For `Nc1ncnc(Nc2ccccc2)n1`, the “viability change, negative = cytotoxic” value is 8.8%.
As to `CC1=CCC(C(C)C)=CC1`, the “viability change, negative = cytotoxic” value is -1.4%.
Consider `CN1CCN(CC(=O)N2c3ccccc3C(=O)Nc3cccnc32)CC1`, for which the viability change, negative = cytotoxic is -0.964% [at 6.95 µM].
Still for that read-out and setting: the figure for `CCCOC(=O)C(C)O` (configuration not stated) is 9.37% [at 78.8 µM]; for `CCOCCOCCOCC` it is -0.0736%.
For `CC(=C(CCOC(=O)C(C)C)SSC(CCOC(=O)C(C)C)=C(C)N(C=O)Cc1cnc(C)nc1N)N(C=O)Cc1cnc(C)nc1N`, the “viability change, negative = cytotoxic” value is -0.0515%.
In the case of `COc1ccc(-c2cc(=O)c3c(O)cc(O[C@@H]4O[C@H](CO[C@@H]5O[C@@H](C)[C@H](O)[C@@H](O)[C@H]5O)[C@@H](O)[C@H](O)[C@H]4O)cc3o2)cc1O`, the “viability change, negative = cytotoxic” value is 5.11%.
On to `Cc1c(I)c(=O)n(-c2ccccc2)n1C`, for which the “viability change, negative = cytotoxic” value is -2.17%.
In the case of `CCC(C=O)CC`, the “viability change, negative = cytotoxic” value is 5.99% [at 78.8 µM].
Consider `COc1cc(NS(=O)(=O)c2ccc(N)cc2)nc(OC)n1`, for which the “viability change, negative = cytotoxic” value is 6.35%.
Still for that read-out and setting: next, `CCN(CC)CC(=O)Nc1c(C)cccc1C`: 31.4%; `NC(CO)C(=O)NNCc1ccc(O)c(O)c1O` (configuration not stated): 12%.
In the case of `CCCCCCCCCCl`, the “viability change, negative = cytotoxic” value was -0.689% [at 78.8 µM].
`CCOC(=O)c1ncn2c1CN(C)C(=O)c1cc(F)ccc1-2`: the “viability change, negative = cytotoxic” value was -7.05%.
Same read-out and setting: next, `N[C@@H](CCC(=O)N[C@@H](CS)C(=O)NCC(=O)O)C(=O)O`: -9.5% [at 28.5 µM].
On to `Cc1cc(C(C)(C)C)c(O)c(C)c1CC1=NCCN1`, for which the “viability change, negative = cytotoxic” value is -0.129%.
Same read-out and setting: the figure for `O=C(O)Cc1ccc(Cl)cc1Cl` is 8.81%; for `O=C(OCc1ccccc1)C(=O)OCc1ccccc1` it is 11.7%.
As to `CC(C)C(=O)OCCc1ccccc1`, the “viability change, negative = cytotoxic” value is -1.96%.
On to `COc1cc(C(=S)N2CCOCC2)cc(OC)c1OC`, for which the “viability change, negative = cytotoxic” value is 0.519%.
As to `COc1ccc(S(=O)(=O)N2c3ccc(Cl)cc3[C@@](O)(c3ccccc3Cl)[C@H]2C(=O)N2CCC[C@@H]2C(N)=O)cc1OC`, the “viability change, negative = cytotoxic” value is -8.75%.
On to `Cc1ccccc1C(=O)Nc1ccc(C(=O)N2CCCC(N(C)C)c3ccccc32)cc1` (configuration not stated), for which the “viability change, negative = cytotoxic” value was -4.6%.
Regarding `CCCCCCCCC1CCC(=O)O1` (configuration not stated), the “viability change, negative = cytotoxic” value was 10.5%.
On the same count and under the same terms, the figure for `NS(=O)(=O)c1ccc(NC(=O)CCC(=O)O)cc1` is 6.06%.
The same measure, in the same setting: the figure for `CCCCCCCCCCCCCC` is 3.73%; for `CC(=O)OC(C)OC(=O)C(C)c1ccc(-c2ccccc2)c(F)c1` (configuration not stated) it is -0.442%.

The nature of another test: qHTS assay to identify small molecule agonists of the NFkB signaling pathway (AID 1159509; active means well fitted curve in the direction sought with a large enough effect in the signal ratio in the repeat runs, not every such curve was filed as active; the % refers to the signal ratio). As to conditions: NFkB-bla ME-180 cells, beta-lactamase FRET ratio, 5 h; series mostly up to 61 µM; activation: at the top concentration. Summed up: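 Pathway activation was measured in ME-180 cells stably expressing beta-lactamase under NF-kB response element control. Substrate cleavage was read as the 460/530 nm emission shift after 5 hr compound incubation.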
As to `CC(CO)c1ccccc1` (configuration not stated), the “activation” value was -0.0143%.
With `CCOc1cc([N+](=O)[O-])c(OCC)cc1N1CCOCC1`, the “activation” value is -0.0169%.
With `CC(=O)c1sc(C)nc1C`, the “activation” value is -0.122%.
On the same count and under the same terms, next, `O=S(O)(O)=S`: -0.163% [at 6.95 µM]; `CCO[Si](CCCS)(OCC)OCC`: -0.628%.
Turning to `N[C@@H](COP(=O)(O)O)C(=O)O`, the “activation” value is 0.376% [at 28.5 µM].
Regarding `Brc1ccc(-c2ccccc2)cc1`, the “activation” value was 0.257%.
Regarding `CCCCC(CC)COCCO` (configuration not stated), the “activation” value was 0.0594%.
`CN1C(C)(C)CCCC1(C)C`: the “activation” value was 0.118%.
Take `Nc1nnc(-c2cccc(Cl)c2Cl)c(N)n1`: the “activation” value was -0.29%.
Take `COc1nccnc1NS(=O)(=O)c1ccc(N)cc1`: the “activation” value is -0.112%.
On the same count and under the same terms, next, `Nc1ncnc(Nc2ccccc2)n1`: -0.147%.
On the same count and under the same terms, the figure for `CN1CCN(CC(=O)N2c3ccccc3C(=O)Nc3cccnc32)CC1` is -0.0785% [at 6.95 µM].
On to `CCCOC(=O)C(C)O` (configuration not stated), for which the “activation” value was -0.389% [at 78.8 µM].
On the same count and under the same terms, next, `CCOCCOCCOCC`: -0.135%.
On the same count and under the same terms, the figure for `CC(=C(CCOC(=O)C(C)C)SSC(CCOC(=O)C(C)C)=C(C)N(C=O)Cc1cnc(C)nc1N)N(C=O)Cc1cnc(C)nc1N` is -0.0367%.
Same read-out and setting: next, `COc1ccc(-c2cc(=O)c3c(O)cc(O[C@@H]4O[C@H](CO[C@@H]5O[C@@H](C)[C@H](O)[C@@H](O)[C@H]5O)[C@@H](O)[C@H](O)[C@H]4O)cc3o2)cc1O`: -0.0367%; `Cc1c(I)c(=O)n(-c2ccccc2)n1C`: -0.12%.
For the compound `CCCCCCCCSCC`, the “activation” value is 0.11%.
As for `CCC(C=O)CC`, the “activation” value is -0.59% [at 78.8 µM].
With `COc1cc(NS(=O)(=O)c2ccc(N)cc2)nc(OC)n1`, the “activation” value is 0.317%.
For the compound `CCN(CC)CC(=O)Nc1c(C)cccc1C`, the “activation” value was 0.127%.
In the case of `NC(CO)C(=O)NNCc1ccc(O)c(O)c1O` (configuration not stated), the “activation” value is -0.759%.
In the case of `CCCCCCCCCCl`, the “activation” value is 0.0066% [at 78.8 µM].
The same measure, in the same setting: next, `CCOC(=O)c1ncn2c1CN(C)C(=O)c1cc(F)ccc1-2`: -0.0187%; `N[C@@H](CCC(=O)N[C@@H](CS)C(=O)NCC(=O)O)C(=O)O`: -0.349% [at 28.5 µM].
`Cc1cc(C(C)(C)C)c(O)c(C)c1CC1=NCCN1`: the “activation” value was -0.957%.
On to `O=C(O)Cc1ccc(Cl)cc1Cl`, for which the “activation” value is -0.405%.
For `O=C(OCc1ccccc1)C(=O)OCc1ccccc1`, the “activation” value is 0.251%.
For `CC(C)C(=O)OCCc1ccccc1`, the “activation” value was 0.16%.
Same read-out and setting: next, `COc1cc(C(=S)N2CCOCC2)cc(OC)c1OC`: 0%; `COc1ccc(S(=O)(=O)N2c3ccc(Cl)cc3[C@@](O)(c3ccccc3Cl)[C@H]2C(=O)N2CCC[C@@H]2C(N)=O)cc1OC`: 0.57%.
As to `Cc1ccccc1C(=O)Nc1ccc(C(=O)N2CCCC(N(C)C)c3ccccc32)cc1` (configuration not stated), the “activation” value was -0.61%.
Turning to `CCCCCCCCC1CCC(=O)O1` (configuration not stated), the “activation” value was -0.677%.
Same read-out and setting: the figure for `NS(=O)(=O)c1ccc(NC(=O)CCC(=O)O)cc1` is -0.0193%; for `CCCCCCCCCCCCCC` it is -0.23%.
For `CC(=O)OC(C)OC(=O)C(C)c1ccc(-c2ccccc2)c(F)c1` (configuration not stated), the “activation” value was -0.0917%.
